The source of these data is PubChem BioAssay (EPA / NIEHS).

Assay [1] can be described thus: ACEA_AR_agonist_AUC_viability: ACEA Biosciences xCELLigence Real-Time Cell Analysis on Androgen Receptor Agonism for Viability (AID 2283775).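 For AC50: viability read 80 hours after compound addition.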 In a few lines: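 Read-out is area under the impedance curve at 80 h post-dose in 22Rv1 cells, with DMSO as baseline and signal loss taken as reduced viability. Compounds ran in duplicate from 100 uM final.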
The nature of assay [2]: ACEA_AR_antagonist_AUC_viability: ACEA Biosciences xCELLigence Real-Time Cell Analysis on Androgen Receptor Antagonism for Viability (AID 2283776).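 Note: area under impedance growth curve at 80 h after dosing as viability; hits lower the growth signal relative to DMSO meaning cytotoxicity.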 Put shortly: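 22Rv1 human prostate cancer cells were seeded on electrode plates, monitored overnight, then exposed to eight 1:4 dilutions from 100 uM final. Impedance-based growth kinetics at 80 h gave an AUC viability endpoint normalized to DMSO.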

The nature of assay [3]: ACEA_ER_AUC_viability: ACEA Biosciences xCELLigence Real-Time Cell Analysis on Estrogen Receptor Agonism for Viability (AID 2283782).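 Note: continuous compound exposure with impedance area under curve over 80 h; hit means loss of impedance signal meaning reduced cell growth or viability.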 Put shortly:
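T-47D human breast cells in phenol red-free RPMI1640 with 10% charcoal-stripped FBS were dosed with an 8-point 1:4 dilution series from 100 uM top final concentration, in duplicate. Impedance-based growth was followed for 80 h; AUC analysed versus DMSO.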

Records with an inconclusive call do not appear. Active and inactive are the calls of the source. Rule for the calls: active = hit-call score of the fitted dose curve at least 0.9, where 1 is the maximum; inconclusive = response in the unintended direction; inactive = score below 0.9.

Take `CCCCc1ccc(Cl)cc1`: the compound was classed as inactive in assay [1], in assay [2] and in assay [3].
As usually defined, the AC50 is the midpoint of the concentration-response curve, whichever way the signal moves. As to `Oc1ccc(-c2ccccc2)c(Cl)c1`, in assay [1], the compound was classed as inactive. In addition, the AC50 is 0.598 µM (active) in assay [2] and 82.6 µM (active) in assay [3].
Take `C[Si](C)(C)N[Si](C)(C)C`: the compound was called inactive in assay [1], in assay [2] and in assay [3].
Take `N#Cc1ccc(C(c2ccc(C#N)cc2)n2cncn2)cc1`: the AC50 in assay [1] is 4.94 µM (active). Moreover, the outcome in assay [3] was inactive.
For the compound `O=C(O)C1CCC(C(=O)O)CC1` (stereo not given), the outcome in assay [1] and in assay [3] was inactive.
For the compound `C=C[Si](OCCOC)(OCCOC)OCCOC`, the outcome in assay [1] and in assay [3] was inactive.
As to `CCCCNS(=O)(=O)c1ccccc1`, the outcome in assay [1], in assay [2] and in assay [3] was inactive.
As for `O=C(O)CCC(=O)O`, the outcome in assay [1] and in assay [3] was inactive.
For `Fc1ccc(Br)cc1`, the result in assay [1] and in assay [3] was inactive.
Take `CCN1CN(CC)CN(CC)C1`: the outcome in assay [1] and in assay [2] was inactive. The half-maximal activity concentration (AC50) in assay [3] is 66.4 µM (active).
`CC(C)(c1ccccc1)c1ccc(Nc2ccc(C(C)(C)c3ccccc3)cc2)cc1`: the call in assay [1] and in assay [3] was inactive. In assay [2], the AC50 was 11.4 µM (active).
On to `O=C(O)c1cc(O)c2ccccc2c1O`, for which the compound was classed as inactive in assay [1] and in assay [2]. In addition, the AC50 in assay [3] is 26 µM (active).
Take `c1ccc(Nc2cccc3ccccc23)cc1`: in assay [1], the result was inactive. Also, the AC50 was 2.4 µM (active) in assay [2] and 81.4 µM (active) in assay [3].
For the compound `CCC(C)(O)CCCC(C)C` (stereo not given), the call in assay [1], in assay [2] and in assay [3] was inactive.
With `CCc1occc(=O)c1O`, the call in assay [1], in assay [2] and in assay [3] was inactive.
Consider `O=C(Oc1ccccc1)c1ccccc1O`, for which the compound was classed as inactive in assay [1] and in assay [3].
For the compound `CC1(C)[C@@H]2CC[C@@]1(C)C(=O)C2`, the result in assay [1], in assay [2] and in assay [3] was inactive.
On to `CCCCCCCCCCCC(=O)N(C)CC(=O)O`, for which the outcome in assay [1], in assay [2] and in assay [3] was inactive.
With `C=C(C)C1CC=C(C)CC1` (stereo not given), the call in assay [1] and in assay [3] was inactive.
On to `O=C(OCc1ccccc1)c1ccc(O)cc1`, for which, in assay [1], the compound was called inactive. Further, the AC50 in assay [3] is 82.6 µM (active).
For the compound `COc1cc(O)c(C(=O)c2ccccc2)cc1S(=O)(=O)O`, the outcome in assay [2] was inactive.
With `CCCCC(CC)COC(=O)/C=C/c1ccc(OC)cc1` (stereo not given), the call in assay [1] was inactive. Moreover, the AC50 in assay [3] is 40.1 µM (active).
Consider `CC(C)(C)N`, for which the result in assay [1], in assay [2] and in assay [3] was inactive.
For the compound `CC(CCC(=O)O)(c1ccc(O)cc1)c1ccc(O)cc1`, the AC50 in assay [2] was 1.24 µM (active).
As for `O=C(Nc1ccccc1)c1cc(Cl)ccc1O`, the AC50 in assay [1] was 14.3 µM (active); in assay [2] it was 16.6 µM (active); in assay [3] it was 82.1 µM (active).
For `CCCCC(C=O)CC` (stereo not given), the result in assay [1] and in assay [3] was inactive.
For the compound `CC(C)c1cc(C(C)C)cc(C(C)C)c1`, the outcome in assay [1], in assay [2] and in assay [3] was inactive.
For the compound `CCCCCCCCCCCCc1ccc(O)cc1`, the AC50 is 16.6 µM (active) in assay [1], 16.6 µM (active) in assay [2] and 20 µM (active) in assay [3].
With `CC(C)=CCCC(C)=CC#N`, the call in assay [2] was inactive.
Turning to `CC1=NN(c2ccc(S(=O)(=O)O)cc2)C(=O)C1N=Nc1ccccc1` (stereo not given), the outcome in assay [1], in assay [2] and in assay [3] was inactive.
Turning to `CCCCC/C=C\C/C=C\CCCCCCCC(=O)O`, the call in assay [1] and in assay [2] was inactive. In addition, in assay [3], the AC50 is 81.4 µM (active).
Regarding `CCCCCCCCCCCCCC(=O)OC(C)C`, the compound was classed as inactive in assay [1], in assay [2] and in assay [3].
As to `CC(=O)OCc1ccccc1`, the result in assay [1], in assay [2] and in assay [3] was inactive.
For the compound `CC(C)c1ccc(O)c(C(C)C)c1`, the outcome in assay [1] was inactive. Besides, in assay [3], the AC50 is 79.4 µM (active).
For `CCCCCCCCCCCCCCCCCCOS(=O)(=O)O`, in that order: “inactive” and 75.4 µM (active).
`Cc1ccc(C)c(OCCCC(C)(C)C(=O)O)c1`: the call in assay [2] was inactive.
Regarding `CC(C)COC(=O)CC(C(=O)OCC(C)C)S(=O)(=O)O` (stereo not given), the call in assay [1] and in assay [3] was inactive.
